High-throughput results as filed in PubChem.
SMARCA2 act = SMARCA2 (BRM) function activators, primary screen, cell-based, luminescence, high throughput. MG213 cells, MMTV-luciferase reporter, dexamethasone, overnight. activation, % at 9.1 µM. actives 1% (n = 370,000). AID 652017, 2013; in the data active = activation above about 7.8%;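 also: 0% = vehicle wells and 100% = reference activator wells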
Hsp70 activator = Hsp70 transcriptional activators, primary screen, cell-based, HeLa, Hsp70 promoter luciferase, luminescence, 10 µM; AID 1203, 2008; HeLa Hsp70 promoter luciferase reporter; scaled: vehicle 0, proteasome-inhibitor control 100%; actives 0.04% (n = 200,000); activation, % at 10 µM;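 active = activation above the mean across all tested compounds plus 3 SD, cutoff set per campaign, cut at about 5.5% in these data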;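 also: 100% = MG132 at 30 µM as the positive control and 0% = DMSO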
HIF activator = HIF pathway transcriptional activators, primary screen, cell-based, U2OS HRE-luciferase, luminescence | U2OS HRE-luciferase reporter; normalized: DMSO 0%, desferrioxamine 100% | activation, % at 7.5 µM (by protocol) | actives 0.32% (n = 300,000) | AID 1910, 2009;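 active = mean activation of at least 10% of the iron chelator positive control signal, with at least half of replicates also reaching 10%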
GalR3 antag = GalR3 antagonists in HEK293 cells, primary screen, cell-based, fluorescence readout; actives 0.44% (n = 360,000); inhibition, % at 3 µM; HEK293 GalR3-CNG cAMP membrane potential fluorescence; galR3 body fused to GalR1 C-terminus; AID 651719, 2012; Galanin receptor type 3 (Homo sapiens), O60755;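 active = inhibition above the screen-wide average plus 3 SD, cut at about 13% in these data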;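 also: forskolin and galanin both at EC90 stimulate the cells; cAMP rise reported by CNG channel membrane potential dye signal; 0% = forskolin plus galanin with DMSO and 100% = forskolin alone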
Target sequence (O60755 1-299 limits assumed): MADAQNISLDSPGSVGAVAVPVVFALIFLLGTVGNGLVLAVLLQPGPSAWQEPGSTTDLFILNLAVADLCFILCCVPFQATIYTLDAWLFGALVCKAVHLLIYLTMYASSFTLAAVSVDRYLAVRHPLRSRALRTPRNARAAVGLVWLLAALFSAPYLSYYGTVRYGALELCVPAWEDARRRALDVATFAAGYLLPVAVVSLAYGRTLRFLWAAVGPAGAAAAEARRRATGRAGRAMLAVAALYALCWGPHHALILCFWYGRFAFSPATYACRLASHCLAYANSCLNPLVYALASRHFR
FXN GAA850 act = FXN promoter activators, primary screen, cell-based, luciferase luminescence, HEK293 lucGAA850; HEK293 lucGAA850 FXN promoter luciferase reporter, 24 h; percent of 10 µM SAHA response; activation, % at 6 µM; actives 0.56% (n = 360,000);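 active = activation above the average of all compounds screened plus 3 SD, cutoff fixed separately per campaign, cut at about 7.5% in these data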;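 also: 0% = DMSO wells and 100% = 10 µM SAHA wells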
SMARCA2 act conf = SMARCA2 (BRM) function activators, confirmation, cell-based, luminescence, triplicate. shares compounds with SMARCA2 act. MG213 cells, MMTV-luciferase with dexamethasone, overnight; MG213 cells expressing E1A, Rb sequestered; DMSO wells 0%, reference activator 100%. activation, % at 9.1 µM. actives 30% (n = 3,500). AID 652260, 2013;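 active = activation above its plate's cutoff, the mean activation of tested wells plus 3 SD, cut at about 7.9% in these data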
GAL4-VP16 Luc = GAL4-VP16 luciferase reporter activation, counter-screen for SMARCA2 (BRM) activator project, cell-based, pG5luc, luminescence, high throughput; shares compounds with SMARCA2 act; HEK293 GAL4-VP16 pG5luc reporter; scaled: DMSO wells 0%, SAHA wells 100%; activation, % at 9.1 µM; actives 41% (n = 3,500);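 active = activation above the solvent-only control well mean plus 3 SD, averaged across control plates, cut at about 5.2% in these data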
Starred values were filed as active, the others as inactive; · = no result shown. Only some compounds are listed: those with a hit (about 2.2% of all), similar ones and a draw of the others.

SMILES	SMARCA2 act	Hsp70 activator	HIF activator	GalR3 antag	FXN GAA850 act	SMARCA2 act conf	GAL4-VP16 Luc
CCN(CC)CCCNc1oc(-c2ccc(OC)c(OC)c2)nc1C#N	3	0	0	-2	-2	·	·
COC(=O)[C@]1(Cc2ccccc2)N[C@H](CN(C)C(=O)Nc2ccc(Cl)cc2)[C@@H]2C(=O)N(Cc3ccccc3)C(=O)[C@@H]21	1	·	·	-6	-2	·	·
Cc1ccc(/C=C2/NC(=O)[C@H](C)NC2=O)cc1	8.4*	·	2	-5	3	2	3
Clc1ccc(-c2nnc3n2N=C(c2ccc(-c4ccccc4)cc2)CS3)c(Cl)c1	-6	·	·	·	·	·	·
CCOc1ccc(OCc2cccc(C(=O)Nc3ccc(CN4CCCCC4)cc3)c2)cc1	12*	0	-3	0	4	14*	10*
C=CCOC(=O)c1sc(NC(=O)c2ccco2)nc1C	8.0*	0	4	-4	5	18*	6.7*
CN1CCc2c(C#N)c(N3CCOCC3)nc(NCC3CCCO3)c2C1 (stereo not given)	12*	·	0	-4	-1	-3	0
COCCNc1ncnc2c1cnn2-c1ccc(Cl)cc1	8.4*	0	1	-5	4	17*	10*
Oc1ccc2ccccc2c1CN1CCCC1	4	0	1	-4	-1	·	·
O=C(/C=C/c1cccs1)c1ccc(NC(=O)c2ccccc2F)cc1	1	0	1	2	2	·	·
COc1ccc(C(=O)/C=C2\Sc3ccccc3N2C)cc1	6	0	3	-4	6	·	·
Cc1nc2cc(-c3ccc(Cl)cc3)nn2c(NCCN(C)C)c1C	9.9*	0	2	-6	5	19*	7.9*
COC(=O)[C@]12C[C@H](CC(=O)N3CCOCC3)C(=O)N(Cc3cccc4ccccc34)C1=C[C@H](C1CCCC1)O[C@@H]2C	-2	·	·	·	·	·	·
Oc1ccccc1-c1nnc(COc2ccc(Cl)cc2Cl)o1	9.3*	0	4	3	2	5	13*
Cc1nc2ncnn2c(C)c1CCC(=O)N1CCN(c2ccccn2)CC1	0	0	0	-4	1	·	·
CCCCS(=O)(=O)N1CCCc2nc(-c3ccc(F)cc3)ccc21	-2	·	·	-7	·	·	·
CC1CN(C(=O)CCC(=O)NC(C)c2ccccc2)c2cc(Cl)ccc2O1 (stereo not given)	8.3*	·	0	·	-1	-2	2
COc1ccc(OC)c(S(=O)(=O)N/N=C\c2ccc3c(c2)OCO3)c1	1	·	1	-3	3	·	·
COc1ccc(C(=O)OCCCN(C)C2CN(Cc3cn(Cc4ccccc4C(F)(F)F)nn3)S(=O)(=O)C2)cc1OC (stereo not given)	1	·	·	·	·	·	·
CC[C@@]12C(=O)N(c3ccc(OC)cc3)C(=O)N1[C@H](c1cccc(C)c1)[C@@H]1C(=O)N(Cc3ccccc3)C(=O)[C@@H]12	·	·	1	·	4	·	·
CN(CC1CCCN(CCc2cccc(C(F)(F)F)c2)C1)C(=O)c1ccco1 (stereo not given)	11*	·	0	-4	0	-5	0
COc1cc(/C=N/NC(=O)c2nonc2C)ccc1O	9.4*	0	0	-7	1	6	0
CC(C)(C)c1ccc(/C=N/NC(=O)c2ccccn2)cc1	9.8*	0	-3	-6	0	2	9.0*
COC(=O)c1cccc(Cn2ccc3ccc(-c4ccc5ccn(C(=O)c6cccc(OC)c6)c5c4)cc32)c1	-1	·	·	·	·	·	·
COc1ccccc1N1CCN(C2=Nc3cccc4cccc2c34)CC1	9.2*	0	5	-5	4	22*	6.5*
O=C(OCCCN1CCC2(CCCCC2)C1=O)c1ccccc1	-2	·	·	·	·	·	·
O=c1nccc(N/N=C/c2ccccc2)[nH]1	8.2*	·	2	-10	4	6	4
COc1ccc(OC)c(CN2C(=O)COc3ccccc3C2c2nnnn2C2CCCC2)c1 (stereo not given)	2	·	·	·	·	·	·
